Measurements as given in PubChem BioAssay AID1159580 (chemical genetic matrix, 2015).
Among all 5,500 compounds or so, about 2,000 (36%) were called active. Inconclusive results (about 18%) are left out. This is one part of the list. Values without a mark were called inactive. No stated cut-off is given here; in the data, active means normalized growth mostly below about 0.91 (no sharp cut-off); inconclusive means no clear call, values can overlap the other calls; inactive means mostly above about 0.92.

Assay: chemical genetic growth profiling, strain panel (AID 1159580);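 further: tested at 20 µM; growth read once vehicle control cultures reached saturation at 30 °C; 1 = growth at the plate median or of vehicle wells; lower values mean less growth of the strain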
Details: S. cerevisiae deletion strains, growth OD
[1] = locus YDL101C, strain DUN1, active compounds read low
[2] = locus YHR030C, strain SLT2, active compounds read low
[3] = locus YAR019C, strain CDC15, active compounds read low
[4] = locus YBL105C, strain PKC1, active compounds read low
[5] = locus YBR135W, strain CKS1, active compounds read low
[6] = locus YBR136W, strain MEC1, active compounds read low
[7] = locus YBR160W, strain CDC28, active compounds read low
[8] = locus YDL017W, strain CDC7, active compounds read low
[9] = locus YDL028C, strain MPS1, active compounds read low
[10] = locus YDL108W, strain KIN28, active compounds read low
[11] = locus YDL132W, strain cdc53, active compounds read low
[12] = locus YDL214C, strain PRR2, active compounds read low
[13] = locus YDR052C, strain DBF4, active compounds read low
[14] = locus YDR054C, strain cdc34, active compounds read low
[15] = locus YDR226W, strain ADK1, active compounds read low
[16] = locus YDR477W, strain SNF1, active compounds read low
[17] = locus YER123W, strain YCK3, active compounds read low
[18] = locus YER133W, strain GLC7, active compounds read low
[19] = locus YFL009W, strain cdc4, active compounds read low
[20] = locus YFL029C, strain CAK1, active compounds read low
[21] = locus YFR003C, strain YPI1, active compounds read low
[22] = locus YFR019W, strain FAB1, active compounds read low
[23] = locus YFR028C, strain CDC14, active compounds read low
[24] = locus YGR040W, strain KSS1, active compounds read low
[25] = locus YGR052W, strain FMP48, active compounds read low
[26] = locus YGR092W, strain DBF2, active compounds read low
[27] = locus YHR079C, strain IRE1, active compounds read low
[28] = locus YHR082C, strain KSP1, active compounds read low
[29] = locus YHR205W, strain SCH9, active compounds read low
[30] = locus YIL147C, strain SLN1, active compounds read low
[31] = locus YJL095W, strain BCK1, active compounds read low
[32] = locus YJL128C, strain PBS2, active compounds read low
[33] = locus YJL157C, strain FAR1, active compounds read low
[34] = locus YJR016C, strain ILV3, active compounds read low
[35] = locus YJR066W, strain TOR1 (second series), active compounds read low
[36] = locus YJR066W, strain TOR1, active compounds read low
[37] = locus YKL048C, strain ELM1, active compounds read low
[38] = locus YKL067W, strain YNK1, active compounds read low
[39] = locus YKL101W, strain HSL1, active compounds read low
[40] = locus YKL193C, strain SDS22, active compounds read low
[41] = locus YKL203C, strain TOR2, active compounds read low
[42] = locus YLR113W, strain HOG1, active compounds read low
[43] = locus YLR133W, strain CKI1, active compounds read low
[44] = locus YLR403W, strain SFP1, active compounds read low
[45] = locus YML070W, strain DAK1, active compounds read low
[46] = locus YMR001C, strain CDC5, active compounds read low
[47] = locus YMR205C, strain PFK2 (second series), active compounds read low
[48] = locus YMR277W, strain FCP1, active compounds read low
[49] = locus YNL006W, strain LST8, active compounds read low
[50] = locus YNL020C, strain ARK1, active compounds read low
[51] = locus YNL161W, strain CBK1, active compounds read low
[52] = locus YNL183C, strain NPR1, active compounds read low
[53] = locus YNL207W, strain RIO2, active compounds read low
[54] = locus YNL222W, strain SSU72, active compounds read low
[55] = locus YNL307C, strain MCK1 (second series), active compounds read low
[56] = locus YOL078W, strain AVO1, active compounds read low
[57] = locus YOL136C, strain PFK27, active compounds read low
[58] = locus YOR061W, strain CKA2, active compounds read low
[59] = locus YOR119C, strain RIO1, active compounds read low
[60] = locus YOR231W, strain MKK1, active compounds read low
[61] = locus YOR329C, strain SCD5, active compounds read low
[62] = locus YPL031C, strain PHO85, active compounds read low
[63] = locus YPL153C, strain RAD53, active compounds read low
[64] = locus YPL204W, strain HRR25, active compounds read low
[65] = locus YPL209C, strain IPL1, active compounds read low
[66] = locus YPL256C, strain CLN2, active compounds read low
[67] = locus YPR025C, strain CCL1, active compounds read low
[68] = locus YPR106W, strain ISR1, active compounds read low
[69] = locus YPR111W, strain DBF20, active compounds read low
[70] = strain NNK1, active compounds read low
[71] = strain TSCII, active compounds read low

`Cn1ncc(C(=O)O/N=C(/N)c2cc(C(F)(F)F)cc(C(F)(F)F)c2)c1-n1cccc1` showed a normalized growth (locus YAL013W, strain DEP1, active compounds read low) of 1.02, a normalized growth (locus YBR229C, strain ROT2, active compounds read low) of 1.01 and a normalized growth [1] of 1.01. For the same molecule, the normalized growth (locus YDL134C, strain PPH21, active compounds read low) was 1.02, the normalized growth (locus YDR150W, strain NUM1, active compounds read low) was 0.963 and the normalized growth (locus YEL061C, strain CIN8, active compounds read low) was 0.999. The normalized growth (locus YGR078C, strain PAC10, active compounds read low) was 1, the normalized growth [2] was 0.972 and the normalized growth (locus YHR087W, strain rtc3, active compounds read low) was 0.996. For the same molecule, the normalized growth (locus YJR043C, strain POL32, active compounds read low) was 0.999, the normalized growth (locus YJR075W, strain HOC1, active compounds read low) was 0.972 and the normalized growth (locus YKL190W, strain CNB1, active compounds read low) was 1.01. The normalized growth (locus YLR039C, strain RIC1, active compounds read low) was 0.958, the normalized growth (locus YLR058C, strain SHM2 (second series), active compounds read low) was 1 and the normalized growth (locus YLR085C, strain ARP6, active compounds read low) was 0.984. The normalized growth (locus YLR262C, strain YPT6, active compounds read low) was 1.03, the normalized growth (locus YML094W, strain GIM5, active compounds read low) was 0.988 and the normalized growth (locus YMR219W, strain ESC1, active compounds read low) was 1. The normalized growth (locus YMR263W, strain SAP30, active compounds read low) was 0.934, the normalized growth (locus YMR307W, strain GAS1, active compounds read low) was 1.03 and the normalized growth (locus YNL153C, strain GIM3, active compounds read low) was 0.996. It also gave a normalized growth (locus YNL298W, strain CLA4 (second series), active compounds read low) of 1.02, a normalized growth (locus YNL322C, strain KRE1, active compounds read low) of 0.991 and a normalized growth (locus YNR030W, strain Alg12, active compounds read low) of 1.02. The normalized growth (locus YOL006C, strain TOP1, active compounds read low) was 0.98, the normalized growth (locus YPL055C, strain LGE1, active compounds read low) was 0.88 and the normalized growth (locus YPL241C, strain CIN2, active compounds read low) was 0.935. The normalized growth (locus YPR135W, strain CTF4, active compounds read low) was 0.961.

In the case of `COc1c(Br)csc1C(=O)O/N=C(/N)c1cc(C(F)(F)F)cc(C(F)(F)F)c1`, the normalized growth [3] is reported as 0.994, the normalized growth [4] is reported as 0.981 and the normalized growth [5] is reported as 0.99. It also gave a normalized growth [6] of 0.988, a normalized growth [7] of 0.979 and a normalized growth [8] of 0.985. The normalized growth [9] was 0.988, the normalized growth [1] was 0.954 and the normalized growth [10] was 0.987. It also gave a normalized growth [11] of 0.989, a normalized growth [12] of 1.05 and a normalized growth [13] of 0.99. The normalized growth [14] was 0.989, the normalized growth [15] was 0.986 and the normalized growth [16] was 1.05. For the same molecule, the normalized growth [17] was 0.999, the normalized growth [18] was 1.03 and the normalized growth [19] was 0.995. For the same molecule, the normalized growth [20] was 0.96, the normalized growth [21] was 0.988 and the normalized growth [22] was 1. The normalized growth [23] was 0.987, the normalized growth [24] was 1.06 and the normalized growth [25] was 1.1. The normalized growth [26] was 1, the normalized growth [2] was 1.1 and the normalized growth [27] was 1.07. The normalized growth [28] was 1.14, the normalized growth [29] was 1.03 and the normalized growth [30] was 0.993. For the same molecule, the normalized growth [31] was 1.09, the normalized growth [32] was 0.956 and the normalized growth [33] was 1.01. The normalized growth [34] was 0.979, the normalized growth [35] was 0.99 and the normalized growth [36] was 1.15. It also gave a normalized growth [37] of 1.01, a normalized growth [38] of 1.01 and a normalized growth [39] of 1.05. It also gave a normalized growth [40] of 0.987, a normalized growth [41] of 1.14 and a normalized growth [42] of 1.02. It also gave a normalized growth [43] of 1.03, a normalized growth [44] of 1.05 and a normalized growth [45] of 1.04. It also gave a normalized growth [46] of 0.989, a normalized growth [47] of 0.999 and a normalized growth [48] of 0.99. The normalized growth [49] was 0.995, the normalized growth [50] was 1.03 and the normalized growth [51] was 0.982. It also gave a normalized growth [52] of 1.03, a normalized growth [53] of 0.989 and a normalized growth [54] of 0.985. For the same molecule, the normalized growth [55] was 1.05, the normalized growth [56] was 0.986 and the normalized growth [57] was 1.03. The normalized growth [58] was 0.97, the normalized growth [59] was 1.13 and the normalized growth [60] was 1.03. It also gave a normalized growth [61] of 0.995, a normalized growth [62] of 1.06 and a normalized growth [63] of 1.04. It also gave a normalized growth [64] of 1.07, a normalized growth [65] of 0.985 and a normalized growth [66] of 1.01. For the same molecule, the normalized growth [67] was 0.987, the normalized growth [68] was 0.967 and the normalized growth [69] was 0.964. For the same molecule, the normalized growth [70] was 1 and the normalized growth [71] was 0.993.

In the case of `Cc1cc(/C(N)=N\OC(=O)C(C)(C)C)cc(/C(N)=N\OC(=O)C(C)(C)C)c1`, the normalized growth [3] is reported as 0.977, the normalized growth [4] is reported as 0.985 and the normalized growth [5] is reported as 0.992. For the same molecule, the normalized growth [6] was 0.969, the normalized growth [7] was 0.98 and the normalized growth [8] was 0.989. It also gave a normalized growth [9] of 0.949, a normalized growth [1] of 0.985 and a normalized growth [10] of 0.983. The normalized growth [11] was 0.987, the normalized growth [12] was 0.968 and the normalized growth [13] was 0.996. It also gave a normalized growth [14] of 0.985, a normalized growth [15] of 0.979 and a normalized growth [16] of 0.991. For the same molecule, the normalized growth [17] was 0.974, the normalized growth [18] was 0.977 and the normalized growth [19] was 0.982. For the same molecule, the normalized growth [20] was 0.986, the normalized growth [21] was 0.989 and the normalized growth [22] was 0.979. It also gave a normalized growth [23] of 0.983, a normalized growth [24] of 0.979 and a normalized growth [25] of 1.02. For the same molecule, the normalized growth [26] was 1.02, the normalized growth [2] was 0.904 and the normalized growth [27] was 1.02. It also gave a normalized growth [28] of 1.06, a normalized growth [29] of 0.974 and a normalized growth [30] of 0.964. For the same molecule, the normalized growth [31] was 0.992, the normalized growth [32] was 0.937 and the normalized growth [33] was 1. It also gave a normalized growth [34] of 0.993, a normalized growth [35] of 0.962 and a normalized growth [36] of 1. It also gave a normalized growth [37] of 0.987, a normalized growth [38] of 0.953 and a normalized growth [39] of 0.954. The normalized growth [40] was 0.983, the normalized growth [41] was 1.08 and the normalized growth [42] was 0.858 (active). For the same molecule, the normalized growth [43] was 1, the normalized growth [44] was 0.997 and the normalized growth [45] was 0.966. The normalized growth [46] was 0.969, the normalized growth [47] was 0.991 and the normalized growth [48] was 0.972. The normalized growth [49] was 0.984, the normalized growth [50] was 0.989 and the normalized growth [51] was 0.988. For the same molecule, the normalized growth [52] was 1.03, the normalized growth [53] was 0.989 and the normalized growth [54] was 0.979. It also gave a normalized growth [55] of 0.947, a normalized growth [56] of 0.992 and a normalized growth [57] of 0.962. The normalized growth [58] was 1, the normalized growth [59] was 1.03 and the normalized growth [60] was 1. For the same molecule, the normalized growth [61] was 0.99, the normalized growth [62] was 0.997 and the normalized growth [63] was 0.965. The normalized growth [64] was 0.969, the normalized growth [65] was 0.991 and the normalized growth [66] was 0.922. The normalized growth [67] was 0.989, the normalized growth [68] was 0.978 and the normalized growth [69] was 0.954. The normalized growth [70] was 0.982 and the normalized growth [71] was 0.967.
